From PubChem
An excerpt weighted towards active compounds, which were near 5.4% of everything screened.
Sm TGR block: qHTS Assay for the Inhibitors of Schistosoma Mansoni Peroxiredoxins; Schistosoma mansoni thioredoxin glutathione reductase (TGR), Q962Y6; purified TGR, DTNB reduction, TNB absorbance 405 nm; Potency, µM (doses to about 114 µM), hits mostly inhibitors; actives 3% (n = 360,000); AID 485364, 2010; active means well fitted inhibition curve with a large enough effect; inconclusive means small, poorly fitted or top-dose-only effect; inactive means no such curve, though single readings can be large or run the other way; further: nearly all actives have a fitted effect of over 60% in size
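First, TGR (20 nM dispensed) and NADPH were mixed with compound. Second, a 15 min room-temperature incubation followed. Third, further NADPH and then DTNB were added to start the reaction. Finally, TNB absorbance was monitored kinetically.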
FMDV inh: High Throughput Screening for Foot and Mouth Disease Virus Antivirals; FMDV antiviral cell-based qHTS; Potency, µM (series often up to 57.9 µM), most hits filed as inhibitors; actives 1.2% (n = 410,000); calls by dose curve; tested in HEK293T cells; further: read-out not given here; nearly all actives have a fitted effect of over 45% in size
Lassa entry inh: qHTS for Inhibitors of binding or entry into cells for Lassa Virus; Lassa virus pseudotype entry inhibition, cell reporter; Potency, µM (doses to about 37.9 µM), most hits filed as inhibitors; actives 1.2% (n = 300,000); AID 540256, 2011; calls by dose curve; tested in HEK293 cells; further: nearly all actives have a fitted effect of over 50% in size
VACV Venus inh: qHTS for Stage-Specific Inhibitors of Vaccinia Orthopoxvirus: Venus Reporter Primary qHTS; Vaccinia virus Venus reporter expression, fluorescence; Potency, µM (highest dose often 36.5 µM), hits mostly inhibitors; actives 0.46% (n = 330,000); AID 720580, 2013; calls by dose curve; tested in A549 cells; further: nearly all actives have a fitted effect of over 30% in size
Vaccinia mCherry: qHTS for Stage-Specific Inhibitors of Vaccinia Orthopoxvirus: mCherry Reporter Primary qHTS; Vaccinia virus mCherry reporter infection, fluorescence; Potency, µM (titrated, usually from 36.5 µM), most hits filed as inhibitors; actives 0.63% (n = 310,000); calls by dose curve; tested in A549 cells; further: nearly all actives have a fitted effect of over 35% in size
MARV entry inh: qHTS for inhibitors of binding or entry into cells for Marburg Virus | Marburg virus pseudotyped entry inhibition, cell reporter | Potency, µM (doses to about 37.8 µM), most hits filed as inhibitors | actives 1.8% (n = 300,000); calls by dose curve; tested in HEK293 cells
A number is an active result; i = inactive; ? = inconclusive; nt = no result shown; ! = repeats disagree; [ ] = dose if it differs, or a comment.

SMILES	Sm TGR block	FMDV inh	Lassa entry inh	VACV Venus inh	Vaccinia mCherry	MARV entry inh
O=C(C1=C(O)C(=O)N(CCc2ccccc2)C1c1ccncc1)c1cc2ccccc2o1 (configuration not stated)	nt	i	i	i	i	?
N#CC1=C(N)Oc2ccc3ccccc3c2C1c1cccnc1 (configuration not stated)	40µM	?	?	nt	nt	?
CC(/C=N/Nc1nncc(=O)[nH]1)=C\c1ccccc1	i	i	?	i	i	i
NC(=S)N/N=C/c1ccc(-n2nncc2-c2ccc(Cl)cc2)cc1	i	i	11.2µM	1.12µM	0.794µM	?
O=C(CSc1nnc(-c2cccs2)o1)Nc1cccc(C(F)(F)F)c1	i	i	i	i	i	i
COc1ccc2c(c1)C1=NN(/C(C)=C\C(C)=O)C(c3ccccc3)C1CC2 (configuration not stated)	56.2µM	i	i	i	i	i
COC(=O)c1c(-c2cccs2)csc1NC(=O)c1ccc(Br)cc1	i	i	?	i	i	?
Cc1ccccc1S(=O)Cc1ccc(C(=O)NC2CC2)o1 (configuration not stated)	?	i	nt	nt	nt	nt
CCN(CC)S(=O)(=O)c1ccc(S(=O)(=O)N(CC(=O)Nc2ccccc2)Cc2ccco2)cc1	28.2µM	?	i	nt	nt	i
Cc1ccccc1C(=O)NC(=S)NCCC1=CCCCC1	5.01µM	i	i	i	i	i
C[C@]12C[C@@](C)(C=C1C=Cc1ccc(F)cc1)C(=O)C[C@H]2c1ccc(F)cc1	nt	nt	?	nt	nt	i
Cc1ccc(S(=O)(=O)/N=C2/NC(=O)/C(=C/c3cccnc3)S2)cc1	i	i	i	i	nt	i
COc1ccc(C(=O)Nc2ccc3c(c2)N(C2CCCC2)C(=O)c2ccccc2S3)cc1OC	i	i	1.3µM	i	i	nt
CCNc1nc2c(c(=O)n(C)c(=O)n2C)n1CC(O)COc1ccccc1 (configuration not stated)	i	22µM	i	i	i	i
CC(C)N(C(=O)[C@H]1C[C@H](CC(=O)NCCCN(C)C)C(=O)N2CCc3c([nH]c4cc(-c5ccco5)ccc34)[C@]12C)C(C)C	nt	i	nt	?	10µM	nt
Cc1ccc(-c2nn(-c3ccccc3)cc2C(=O)O)o1	20µM	nt	nt	nt	nt	nt
O=c1cc(-c2ccccc2)oc2ccc3ccccc3c12	nt	?	nt	?	i	nt
CC(=O)OC[C@H]1O[C@H](CCON=C(C)CCN2CCCCc3nc(C)c(C)cc32)C=C[C@H]1OC(C)=O	nt	nt	nt	nt	nt	i
CC(C)(C)C(=O)Cn1ncc(N2CCCC2)c(Br)c1=O	i	i	i	i	nt	?
O=C(COc1ccccc1)Nc1nc(-c2cccnc2)cs1	i	i	nt	nt	nt	nt
Cc1ccc(C(=O)Nc2ccc(CC(=O)O)cc2)o1	i	i	i	nt	nt	i
C=CCN1CC[C@]23CCCCC2[C@H]1Cc1ccc(O)cc13 (some centres not stated)	nt	nt	i	nt	nt	7.94µM!
COCCCN(C(=O)c1cc2c(s1)CCCCC2)c1c(N)n(Cc2ccccc2)c(=O)[nH]c1=O	i	i	10µM	i	i	i
CC1Sc2ccc(S(=O)(=O)CCC(=O)N3CCN(c4cccc(Cl)c4)CC3)cc2NC1=O (configuration not stated)	i	25µM	nt	i[7.34 µM]	i[7.34 µM]	nt
COC(=O)c1cc(C(=O)OC)cc(N2C(=O)CC(Sc3nc(C)cc(C)n3)C2=O)c1 (configuration not stated)	?	i	i	i	nt	i
SMILES	Sm TGR block	FMDV inh	Lassa entry inh	VACV Venus inh	Vaccinia mCherry	MARV entry inh
COc1cccc([C@@H]2NC(=O)CC=C[C@H](C)[C@H](c3cccc(OC)c3)NC(=O)CC=C[C@H]2C)c1	nt	nt	nt	nt	nt	i
COc1cc(N)ccc1Nc1c2ccccc2nc2ccccc12	nt	i	nt	?	?	nt
CN(CCc1ccccn1)C1CCCN(S(=O)(=O)c2ccccc2)C1 (configuration not stated)	i	i	i	i	i	i
COc1cc(C2CC(=O)c3c([nH]c(C(=O)OCC4CCCCC4)c3C)C2)cc(OC)c1OC (configuration not stated)	i	?	i	?	i	?
COc1ccc(NC(=O)C(=O)NCC2(c3ccccc3)CCCC2)c(OC)c1	i	i	i	i	i	i
Cc1ccc(-n2c(CCC(=O)O)ccc2-c2cccs2)cc1Cl	7.9µM	i	i	i	i	?
CC(=O)N(C)c1ccc(OCC(O)Cn2c3ccc(Cl)cc3c3cc(Cl)ccc32)cc1 (configuration not stated)	i	?	?	i	i	11µM
COc1ccc(Nc2ncc(C(=O)Nc3cccc(Cl)c3)c3ccccc23)cc1	i	i	i	i	i	i
CCN(CC)S(=O)(=O)c1ccc2c(c1)nc(SCC(N)=O)n2-c1ccc(OC)cc1	i	i	13µM	?	nt	i
CCc1cccc(C)c1NC(=O)c1cc(S(=O)(=O)N2CCCCCC2)cn1C	i	?	i	i	i	nt
COc1ccc2c(Sc3ccccc3)c(C(=O)NCCCN3CCCCC3)[nH]c2c1	i	i	?	i	i	?
Nc1ncnc2occ(-c3ccc(NC(=O)Nc4cc(C(F)(F)F)ccc4F)cc3)c12	nt	nt	16µM	nt	nt	nt
CCCC/C=C1/CCC(CN(C)C)C1=O (configuration not stated)	nt	28.2µM	i	i	i	i
COc1ccc(-n2ccnc(NCCc3ccc(S(N)(=O)=O)cc3)c2=O)cc1Cl	i	i	i	i	i	nt
c1ccc(-c2onc(-c3ccco3)c2-c2ccc3[nH]ccc3c2)cc1	45µM	i	nt	i	i	nt
COc1ccc(-c2csc(N3CCC(C(N)=O)(N4CCCCC4)CC3)n2)cc1	i	nt	23µM	i	?	i
Cc1ccccc1NC(=O)C1c2cccc[n+]2CC(=O)N1c1c(C)cccc1C (configuration not stated)	44.7µM	i	i	nt	nt	i
CCN(c1ccccc1)c1nnc(NC(=O)Nc2ccc(C)cc2)s1	i	i	?	i	?	i
Cc1oc(-c2ccccc2F)nc1CS(=O)(=O)CC(=O)NCc1ccco1	22µM	i	nt	i	i	nt
O=C1/C(=C/c2cccs2)Cc2ccccc21	i	i	i	i	i	i
O=[N+]([O-])c1ccc(Sc2cccc[n+]2[O-])c2nonc12	0.282µM	6.31µM	?	i	?	?
O=C(O)c1ccccc1C(=O)NCCc1ccc(Cl)cc1	i	i	i	nt	nt	i
Cc1ccc(-n2c(Cc3cccn3C)nnc2SCC(=O)N2CCN(c3ccccc3)CC2)cc1	39.8µM	i	i	i	i	i
O=C(O)/C=C/C(=O)c1ccc2c(c1)CCc1ccccc1-2	0.56µM	?	nt	?	?	nt
COc1ccc(C(=O)Nc2nc3n(n2)C(c2ccc(F)cc2)C=C(c2ccc(Cl)cc2)N3)cc1 (configuration not stated)	i	i	i	i	i	i
COc1cc(NS(C)(=O)=O)ccc1Cc1c2ccccc2nc2ccccc12	nt	i	nt	?	1.26µM	nt
O=c1[nH]c(=O)n(-c2ccccc2)c2c1C(C(F)(F)F)(C(F)(F)F)N=C(CCC1CCCCC1)N2	i	25µM	11µM	i	i	?
Cc1c(C(=O)Nc2cccc(C#N)c2)sc2nc3n(c(=O)c12)CCCCC3	5.62µM	i	i	i	i	nt
COc1ccc(-c2c[n+](CC(=O)c3ccccc3)c3n2CCCCC3)cc1	i	i	nt	nt	nt	nt
C=C1C(=O)O[C@@H]2C[C@@H](C)[C@@H]3C=CC(=O)[C@@]3(C)[C@@H](OC(C)=O)[C@H]12	i	3.2µM	nt	7.9µM	11µM	nt
